Inconclusive results are not listed. Activity calls are given as the source filed them. Calls come from the whole dose curve; as a rule, active = well fitted inhibition curve with a large enough effect; inconclusive = small, poorly fitted or top-dose-only effect; inactive = flat fitted curve, though single readings scatter.
Tested on: CRL-7250
Test: qHTS assay to identify novel small-molecules to repurpose for Merkel cell carcinoma treatment (AID 1296009); note: nearly all actives have a fitted effect of over 60% in size
Conditions: MCC and control cell lines, CellTiter-Glo viability, 72 h; series mostly up to 92 µM; activity change, negative = cytotoxicity: at the top concentration
How it was run: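 72 hr, 37 degree celsius; NPC 8-pt / MIPE 11-pt dose response; compound pinned in DMSO; CellTiter-Glo, 10 min RT, luminescence; normalized to no-cell and DMSO controls.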

Row | Structure (SMILES) | outcome
1 | C[C@]1(OC(=O)/C=C/c2ccccc2)C[C@H](O)[C@]2(O)C=CO[C@@H](O[C@@H]3O[C@H](CO)[C@@H](O)[C@H](O)[C@H]3O)C12 (stereo not given in full) | inactive [at 17.4 µM]
2 | CC(=O)OC1CC(C)C2(CCC3(CC(=O)OC3O)O2)C2(C)CCCC(C)(C)C12 (stereo not given) | inactive [at 17.4 µM]
3 | CC(C)c1cc2c(c(O)c1O[C@@H]1O[C@H](CO)[C@@H](O)[C@H](O)[C@H]1O)CC1(O)CCC(O)C(C)(C)C1CC2 (stereo not given in full) | inactive [at 17.4 µM]
4 | COC(=O)[C@@H](O)[C@H]1[C@@]2(C)CC3(O)[C@@H](C(=O)[C@H]2O)[C@]24O[C@]25CC(=O)O[C@@H](c2ccoc2)[C@]5(C)CCC4[C@]13C (stereo not given in full) | inactive [at 17.4 µM]
5 | Cc1ccc2c(c1)C=Cc1cc(C)ccc1C2c1cn(Cc2ccc(C(=O)Nc3nn[nH]n3)o2)c(=O)[nH]c1=S | inactive
6 | C=C1C(O)CCC2(C)CC3(OC)OC(=O)C(C)=C3CC12 (stereo not given) | inactive
7 | O=C(c1ccc(C#Cc2cccc(F)c2)cn1)N1CC2CC2C1 (stereo not given) | inactive
8 | CC(=O)NC(CCC(=O)O)C(=O)NCCc1ccc(O)cc1 (stereo not given) | inactive
9 | COC(=O)C1=COC(OC2OC(CO)C(O)C(O)C2O)C2C(COC(=O)/C=C/c3ccc(O)c(O)c3)C(O)C(O)C12 (stereo not given) | inactive [at 17.4 µM]
10 | C[C@H]1CC[C@@]2(OC1)O[C@H]1CC3C4CC[C@H]5C[C@@H](O)CC[C@]5(C)C4=CC(=O)[C@]3(C)[C@H]1[C@@H]2C (stereo not given in full) | inactive [at 17.4 µM]
11 | N#CC1C(=O)N=C(c2cc(Cl)ccc2O)C=C1c1cc(OCc2ccccc2)cc(OCc2ccccc2)c1 (stereo not given) | inactive
12 | CC(=O)[C@@H]1CC[C@]2(C(=O)O)CC[C@]3(C)C(CCC4[C@@]5(C)CC[C@H](O)C(C)(C)C5CC[C@]43C)C12 (stereo not given in full) | inactive [at 17.4 µM]
13 | O=S(=O)(Nc1cc(Cl)c(Oc2cnc3ccccc3c2)c(Cl)c1)c1ccc(Cl)cc1Cl | inactive
14 | CC1CCC2(C(=O)OC3OC(CO)C(O)C(O)C3O)CCC3(C)C(=CCC4C5(C)CCC(O)C(C)(CO)C5CCC43C)C2C1(C)O (stereo not given) | inactive [at 17.4 µM]
15 | CC/C=C\CC1C(CC(=O)O)CCC1OC1OC(CO)C(O)C(O)C1O (stereo not given) | inactive
16 | COc1ccccc1-c1ccc(-c2cn(C(=O)N3CCCCC3Cc3ccccc3)nn2)cc1 (stereo not given) | inactive
17 | C/C1=C\CC[C@H](C)CCO[C@@H]2O[C@H](CO[C@@H]3OC[C@](O)(COC1=O)[C@H]3O)[C@@H](O)[C@H](O)[C@H]2O | inactive [at 17.4 µM]
18 | COC1C=C(C)C(O)(CO)C2(C)CCCC(C)(C)C12 (stereo not given) | inactive
19 | C=C1C(=O)OC[C@H]2C(C(=O)O)=CC3CC(C)(C)C[C@@]132 (stereo not given in full) | inactive
20 | C/C=C(\C)C(=O)OCC1OC(OC2OC(CO)C(O)C(O)C2O)C(O)C(O)C1O (stereo not given) | inactive [at 17.4 µM]

Row | Structure (SMILES) | outcome
21 | COc1cc(/C=C/C(=O)O[C@H]2[C@@H]3C=CO[C@@H](O[C@@H]4O[C@H](CO)[C@@H](O)[C@H](O)[C@H]4O)[C@@H]3[C@@]3(CO)O[C@@H]23)ccc1O | inactive [at 17.4 µM]
22 | C=CC1C(OC2OC(CO)C(O)C(O)C2O)OC=C2C(=O)N3C(C(=O)O)Cc4c([nH]c5ccccc45)C3CC21 (stereo not given) | inactive [at 17.4 µM]
23 | C=CC1(C)C=C2C(=O)CC3C(C)(C)CCCC3(C(=O)O)C2(O)CC1 (stereo not given) | inactive
24 | COc1cccc(-c2ccc([C@@H](Oc3cc(-c4ccc(C[C@H](N)C(=O)O)cc4)nc(N)n3)C(F)(F)F)cc2)c1 | inactive
25 | COC(=O)C(CC1CCCC1)c1ccc(S(C)(=O)=O)cc1 (stereo not given) | inactive
26 | COC(=O)[C@@]1(O)C=CC[C@@H]2[C@@]3(C)C[C@@H](c4ccoc4)OC(=O)[C@H]3CC[C@]21C | inactive
27 | C/C(=C\CCC(C)(C)O)CCO[C@@H]1O[C@H](CO[C@@H]2O[C@@H](C)[C@H](O)[C@@H](O)[C@H]2O)[C@@H](O)[C@H](O)[C@H]1O | inactive [at 17.4 µM]
28 | C[C@@H]1O[C@@H](O[C@H]2[C@@H]3C=CO[C@@H](O[C@@H]4O[C@H](CO)[C@@H](O)[C@H](O)[C@H]4O)[C@@H]3[C@@]3(CO)O[C@@H]23)[C@H](OC(=O)/C=C/c2ccc(O)c(O)c2)[C@H](O)[C@H]1O | inactive [at 17.4 µM]
29 | O=C(Nc1ccccc1)N1CCN(Cc2ccc3ccccc3n2)CC1 | inactive
30 | CO[C@@H]1CC[C@H](OC[C@]2(COC(=O)c3ccc(C)[nH]3)[C@H](OC(C)=O)CC[C@@]3(C)[C@@H]4CC=C(C)[C@@H](C5=C(O)C(=O)OC5O)[C@]4(C)CC[C@@H]32)O[C@H]1C (stereo not given in full) | inactive [at 17.4 µM]
31 | COc1cc(OC)cc(-c2ccc3c(-c4ccc(F)cc4)[nH]nc3n2)c1 | inactive
32 | CCCCNc1ccc(-c2ccc(CN3CCOCC3)cn2)c(NC2CCC(O)CC2)c1 (stereo not given) | inactive [at 17.4 µM]
33 | C=CC(C)(CC/C=C(\C)C(=O)OC)OC1OC(COC(=O)CC(C)(O)CC(=O)O)C(OC2OC(CO)C(O)C(O)C2O)C(O)C1O (stereo not given) | inactive [at 17.4 µM]
34 | O=C(/C=C/c1ccc(O)cc1)OC[C@H]1O[C@H](O[C@@]2(CO)O[C@@H](CO)[C@H](O)[C@H]2O)[C@H](O)[C@@H](O)[C@@H]1O | inactive [at 17.4 µM]
35 | CCC[C@@H]1C[C@@H](C(=O)N[C@@H]([C@H]2O[C@H](SC)[C@H](O)[C@@H](O)[C@@H]2O)[C@@H](C)O)N(C)C1 | inactive
36 | Clc1ccc2c(c1)C1=NCCN1c1c(-c3noc(C4CC4)n3)ncn1-2 | inactive
37 | CC1CC2OCC3(O)CCC(O)C(C14CC(c1ccoc1)OC4=O)C23CO (stereo not given) | inactive
38 | COc1cccc(CN(C(=O)CC(C)(C)C)[C@H]2C[C@H](C(=O)N3CCNCC3)N(Cc3ccc4c(c3)OCO4)C2)c1 | inactive
39 | COCC(=O)N1CCc2cc(-c3csc(NC(=O)c4cc(OC)cc(OC)c4)n3)ccc21 | inactive
40 | O=C(O)C[C@H]1CCC(=O)[C@@H]1C/C=C\CCO | inactive
